Measurements from PubChem BioAssay (NCATS).
Results filed as inconclusive are left out. Entries that show only a call come without a potency. Active and inactive are the calls of the source. Calls follow the shape of the dose curve; as a rule, active = well fitted inhibition curve with a large enough effect; inconclusive = small, poorly fitted or top-dose-only effect; inactive = no such curve, though single readings can be large or run the other way.

biological target: Tumor susceptibility gene 101 protein (Homo sapiens) (UniProt Q99816); assay: qHTS Assay for Iinhibitors of HIV-1 Budding by Blocking the Interaction of PTAP/TSG101: Hit Validation (AID 651600); conditions: PTAP peptide/TSG101 UEV interaction, biochemical assay; series mostly up to 57.5 µM; also: nearly all actives have a fitted effect of over 70% in size
Sequence (Q99816 whole entry, looked up, the tested form may be a part): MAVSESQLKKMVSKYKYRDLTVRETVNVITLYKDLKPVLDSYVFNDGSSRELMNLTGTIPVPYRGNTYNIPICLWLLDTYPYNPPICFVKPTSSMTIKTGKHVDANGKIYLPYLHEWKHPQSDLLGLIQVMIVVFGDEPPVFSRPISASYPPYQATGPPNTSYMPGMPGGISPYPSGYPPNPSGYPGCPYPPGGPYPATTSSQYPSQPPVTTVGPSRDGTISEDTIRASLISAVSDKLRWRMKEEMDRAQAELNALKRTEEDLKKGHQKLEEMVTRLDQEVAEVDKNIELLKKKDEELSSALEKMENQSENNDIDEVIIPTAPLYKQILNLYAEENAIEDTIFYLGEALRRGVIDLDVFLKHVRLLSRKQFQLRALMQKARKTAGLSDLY
Method in brief: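 Compounds are added to the Tsg101 binding domain (10 uM final) in pH 7.5 HEPES buffer. FITC-PTAP peptide follows at 50 nM final. After 20 min at r.t., polarized FITC emission is measured.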
Potency is read from the fitted curve at half-maximal effect.

Row | SMILES | Potency
1 | CCOc1ccc(S(=O)(=O)N2CCc3cc(OC)c(OC)cc3C2)cc1 | inactive
2 | COc1cc(C2C=C(c3cccs3)Nc3ncnn32)cc(OC)c1OC (stereo not given) | inactive
3 | O=c1[nH]c2c(s1)C=Nc1ccccc1N2 | 9.19 µM (active)
4 | CSc1nc(-c2cccs2)c(C#N)c(=O)[nH]1 | inactive
5 | O=C(NCc1cc(C(F)(F)F)ccc1Cl)c1cccc2c1C(=O)c1ccc(N3CCC(Cc4ccccc4)CC3)cc1S2(=O)=O | 13 µM (active)
6 | COc1ccc(OC)c(S(=O)(=O)Nc2cc3c(cc2C)n(C)c(=O)c(=O)n3C)c1 | inactive
7 | CC1=CC(=C(C#N)c2nc3ccccc3s2)C=C(C)N1c1ccc(F)cc1 | 18.3 µM (active)
8 | N#Cc1c(SCC(=O)Nc2nc3ccc(Br)cc3s2)sc2c(O)cc(=O)[nH]c12 | inactive
9 | COc1ccc(CCn2c(NN=C(C)C)nc3c2c(=O)[nH]c(=O)n3C)cc1 | inactive
10 | O=c1oc2c(CN3CCCCC3)c(O)ccc2cc1-c1nc2ccccc2[nH]1 | 18.3 µM (active)
11 | Cc1nc2nc(-c3cccs3)cn2nc1C | inactive
12 | CCN(C(=O)c1sc2nc3n(c(=O)c2c1C)CCCC3)c1ccccc1F | inactive
13 | CCCCCCn1c(=O)[nH]c2nc3cc(N)ccc3nc2c1=O | 14.6 µM (active)
14 | O=[N+]([O-])c1cc(Cl)cc(/C=N/NC(=S)Nc2ccc(S(=O)(=O)N3CCOCC3)cc2)c1O | inactive
15 | CCc1c(C)sc(NC(=O)c2ccccc2[N+](=O)[O-])c1C(N)=O | inactive
16 | Cc1cc(Br)ccc1NC(=O)c1sc2nc3n(c(=O)c2c1C)CCCC3 | inactive
17 | Cn1c(=O)c(Nc2ccc(Cl)cc2)c2c3c(cccc31)C(=O)c1ccccc1-2 | 10.3 µM (active)
18 | CCOC(=O)Cn1c(=NC(=O)c2ccc([N+](=O)[O-])s2)sc2ccccc21 | inactive
19 | CC1(C)CC(=O)C2=C(C1)OC(N)=C(C#N)C2c1cc2c(cc1[N+](=O)[O-])OCO2 (stereo not given) | inactive
20 | O=C(NCc1cccc(C(F)(F)F)c1)c1cccc2c1C(=O)c1ccc(N3CCC(Cc4ccccc4)CC3)cc1S2(=O)=O | 14.6 µM (active)

Row | SMILES | Potency
21 | COc1ccc(/C=C2/N=C(c3cccs3)OC2=O)cc1OC(C)C | inactive
22 | COc1cc(-c2cc(-c3ccc(N)cc3)[nH]c(=O)c2C#N)cc(OC)c1OC | inactive
23 | CCN(CC)c1ccc(/C=C(\C#N)C(=O)NCc2ccccc2)cc1 | 14.6 µM (active)
24 | COc1ccc(/C=c2\s/c(=C/C(=O)c3ccc(C)cc3)[nH]c2=O)c(OC)c1 | inactive
25 | O=C1Nc2ccc(Cl)cc2C12Nc1ccccc1-c1nnc(SCc3ccccc3F)nc1O2 (stereo not given) | inactive
26 | Nc1nnnn1/N=C/c1cc(Cl)cc(Cl)c1O | 18.3 µM (active)
27 | COc1cccc2c1C(=O)c1c(O)c3c(c(O)c1C2=O)C[C@](O)(C(C)=O)C[C@H]3O[C@@H]1C[C@@H](N)[C@@H](O)[C@@H](C)O1 | 14.6 µM (active)
28 | COc1ccc(C(=O)c2sc3nc(C)cc(-c4cccs4)c3c2N)cc1 | inactive
29 | Cc1ccccc1-n1c(SCc2c(C)noc2C)nnc1-c1cccnc1 | inactive
30 | C(=N\NC1=Nc2cccc3cccc1c23)/c1ccccc1 | inactive
31 | COCCN(CCOC)Cc1c(O)ccc2c1O/C(=C\c1ccco1)C2=O | 13 µM (active)
32 | CC(C)c1cc(=O)oc2c3c4c(cc12)CCCN4CCC3 | 5.17 µM (active)
33 | Cn1c(=O)c(NCCc2ccccc2)c2c3c(cccc31)C(=O)c1ccccc1-2 | 2.59 µM (active)
34 | O=C(CC1CC2CCC1C2)NCc1cccs1 (stereo not given) | inactive
35 | Cn1c(=O)c2[nH]c(COc3ccccc3)nc2n(C)c1=O | inactive
36 | COc1ccc(C2C(C(=O)c3cccs3)=C(O)C(=O)N2c2nncs2)cc1 (stereo not given) | 20.6 µM (active)
37 | Cc1c(C(=O)Nc2cccc(C(F)(F)F)c2)sc2nc3n(c(=O)c12)CCCC3 | inactive
38 | COc1cc(OC)c(N(C)C(=O)c2sc3nc4n(c(=O)c3c2C)CCCC4)cc1Cl | inactive
39 | Cn1cc(/C=C(\C#N)C(=O)Nc2ccccc2O)c2ccccc21 | inactive
40 | c1ccc2c(c1)CCCN2Cc1nnnn1CC1CCCO1 (stereo not given) | inactive
